# Bioassay records: PubChem BioAssay, The Scripps Research Institute Molecular Screening Center
# TTR transcr act = activators of transthyretin transcription | SH-SY5Y TTR promoter Gaussia luciferase, luminescence; 100% = recombinant luciferase protein wells | activation, % at 16.7 µM | 1.3% of 92,000 active | AID 1117267;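 active = activation above the mean of all tested compounds plus 3 SD, cut at about 9.5% in these data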;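 also: cells exposed to compounds for one day before reading; 0% = median of all test compound wells on the plate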
# TTR inh HuH7 = HuH7 TTR transcription inhibition, counter-screen; shares compounds with TTR transcr act; HuH7 TTR promoter-Gaussia luciferase reporter, luminescence; inhibition, % at 16.7 µM; 4% of 1,100 active;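 active = average inhibition above the solvent-only control wells' mean plus 3 SD, cut at about 15% in these data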;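 also: 0% = cells with DMSO only and 100% = cells with inhibitor control FD; inhibitors lower well luminescence so higher value means more inhibition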
# TTR act confirm = confirmation of human transthyretin transcription activators. shares compounds with TTR transcr act. SHSY5Y TTR promoter Gaussia luciferase, luminescence; 100% = purified Lucia enzyme wells, no cells. activation, % at 16.7 µM. 1,100 tested, under 10 active. AID 1117280;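 active = mean activation above a set limit taken from the earlier primary screen, cut at about 11% in these data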;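 also: 0% = DMSO-treated cells and 100% = recombinant Lucia luciferase without cells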
# Numbers without * were called inactive. The full list was thinned out, with hits kept by preference.
SMILES,TTR transcr act,others
CC(Oc1ccccc1)C(=O)N1CCCc2ccccc21 (stereo not given),10*,TTR inh HuH7=-16;TTR act confirm=1
O=C(CCn1c(=O)oc2ccccc21)Nc1ccc(N2CCOCC2)cc1,2,
CC(C)[C@H](NC(=O)OCc1ccccc1)C(=O)NCc1ccccc1,1,
Cc1cccc(-n2c(SCC(=O)N3CCN(c4ccccn4)CC3)nnc2N2CCOCC2)c1,0,
O=C(CCl)Nc1ccccc1C(=O)NCc1ccccc1,-1,
CN1CCN(C(=O)C[C@H]2C[C@H]3c4cc(NC(=O)NC5CCCCC5)ccc4O[C@H]3[C@@H](CO)O2)CC1,-1,
NC(=O)NCc1ccc(F)cc1,0,
CC(C)[C@@H](C)/C=C/[C@@H](C)[C@H]1CC[C@@H]2[C@]1(C)CCC1[C@]23C=C[C@]2(C[C@@H](O)CC[C@]12C)N(c1ccc(F)cn1)O3 (stereo not given in full),1,
CCOc1ccc(S(=O)(=O)N2CCN(C(=O)C3CC3C)CC2)cc1 (stereo not given),0,
CC(C)[C@@H](C)/C=C/[C@@H](C)[C@H]1CC[C@@H]2[C@]1(C)CCC1[C@]23C=C[C@]2(C[C@@H](O)CC[C@]12C)N(c1ncc(C(F)(F)F)cc1Cl)O3 (stereo not given in full),-1,
CCOC(=O)[C@]12CCCC=C1N(CCCOC)C(=O)[C@@H]2CC(=O)NCCCN1CCCC1=O,2,
O=C1CCN(Cc2ccccc2)C=C1c1ccc(C(F)(F)F)cc1,1,
COc1cccc(-c2csc(N3CCN(Cc4ccccc4)CC3)n2)c1,10.0*,TTR inh HuH7=9;TTR act confirm=-1
CN(CC(=O)Nc1ccc(S(N)(=O)=O)cc1)Cc1ccccc1F,16*,TTR inh HuH7=-1;TTR act confirm=1
COC1=C(Nc2ccc(OC)cc2)C(=O)C(OC)=C(Nc2ccc(OC)cc2)C1=O,1,
CCOc1ccccc1-c1nc(C(N)=O)c2[nH]c(=O)n(-c3ccc(F)cc3)c2n1,1,
CCn1c(COc2cccc(C)c2)nnc1SCC(=O)N1CCCC1,3,
Nc1[nH]c(C(=O)c2ccccc2)c(-c2ccccn2)c1C(=O)c1c[nH]c2ccc(Br)cc12,1,
COc1cccc(NC(=O)N2CCN(c3nc(-c4cccc(OC)c4)cs3)CC2)c1,-4,
NNC(=O)c1nn(-c2ccc(Cl)cc2)cc1O,4,
Cc1cc(C)cc(OCC(=O)O/N=C(\N)c2ccccn2)c1,1,
CCCc1cc(=O)[nH]c(Nc2ccc(O)cc2)n1,19*,TTR inh HuH7=0;TTR act confirm=1
Cc1cccc(C)c1NC(=O)CNC(=O)C1CCCN(C(=O)c2ccc(Cl)cc2)C1 (stereo not given),26*,TTR inh HuH7=-7;TTR act confirm=-1
Cc1ccccc1OCCn1c(S(=O)(=O)O)nc2c(N)ncnc21,9.9*,TTR inh HuH7=-16;TTR act confirm=0
COCCNC(=O)C(=O)Nc1cc2c3c(c1)CCC(=O)N3CCC2,4,
SMILES,TTR transcr act,others
O=C(Cc1cccc(NC(=O)C2CCCN(C(=O)C3CC3)C2)c1)Nc1ccc(C(=O)N2CCCCC2)cc1 (stereo not given),1,
CCC(C)[C@H](NC(=O)[C@H](CC(C)C)NC(=O)OC(C)(C)C)C(=O)N[C@@H](Cc1ccccc1)C(=O)OC (stereo not given in full),0,
COC(=O)[C@]12C[C@H](CC(=O)NCCCN3CCCC3=O)C(=O)N(Cc3cccc4ccccc34)C1=C[C@H](C(C)C)O[C@@H]2C1CC1,-1,
Fc1c(-c2ccc3ncnc(NCc4cccs4)c3c2)ccc2c1OCO2,2,
CCn1cnc2c1c(=O)n(CC(=O)Nc1ccc3c(c1)OC(F)(F)O3)c(=O)n2Cc1ccccc1,0,
Cc1cn([C@H]2C[C@H](O)[C@@H](CNC(=O)CNC(=O)CN)O2)c(=O)[nH]c1=O,1,
COc1ccc(C(C)(NC(C)=O)c2nc(-c3cccc(C(=O)O)c3)cs2)cc1 (stereo not given),10.0*,TTR inh HuH7=-20;TTR act confirm=0
CCc1ccc(Nc2nc(C)cc(C)c2C(N)=O)cc1,1,
CC1(C)CC(=O)C=C(c2ccc(Oc3ccccc3)cc2)C1,-3,
O=C(COc1ccc(Br)cc1)Nc1ccc(S(=O)(=O)Nc2ccccn2)cc1,-1,
CC(C)c1nc(C(N)=O)c2[nH]c(=O)n(-c3ccc(F)cc3)c2n1,9.8*,TTR inh HuH7=-8;TTR act confirm=-2
COc1ccc(-c2cc3ccccc3oc2=O)cc1NC(=O)c1cccnc1,-2,
CC(C)(C)c1cnnn1-c1ccc(NC(=O)c2ccc3c(c2)OCO3)cc1,-1,
O=C(NCCc1ccccc1)C1CCCN(S(=O)(=O)c2cccc3nonc23)C1 (stereo not given),10.0*,TTR inh HuH7=-5;TTR act confirm=2
Cc1ccccc1Cn1cc(COC(=O)Nc2ccc(F)cc2)nn1,0,
O=C(NCCc1ccccc1)C1CCN(S(=O)(=O)c2cccc3nonc23)CC1,-3,
COC(=O)[C@]12C[C@H](CC(=O)NCCc3ccccc3OC)C(=O)N(Cc3ccc(Cl)cc3Cl)C1=C[C@H](C(C)C)O[C@@H]2C1CC1,3,
CCC(=O)c1ccc(OCCN2CCOCC2)cc1,-1,
CCCCCCCCN1C(=O)[C@@H](CC(=O)NCc2cccc(C(F)(F)F)c2)C[C@@]2(C(=O)OC)C1=C[C@H](COCc1ccccc1)O[C@@H]2C,1,
O=C(c1ccccc1)N(Cc1nc2ccccc2c(=O)[nH]1)C1CCCC1,0,
Cc1ccc(S(=O)(=O)n2c3ccc(Cl)cc3c3nc(C)sc32)cc1,18*,TTR inh HuH7=-13;TTR act confirm=0
C=CCN1C(=O)[C@H](CC(=O)NCCCCc2ccccc2)[C@@]2(C(=O)OCC)CCCC=C12,0,
CCOc1ccc(S(=O)(=O)N2CCN(Cc3ccc4c(c3)OCO4)CC2)cc1OCC,-2,
CCOC(=O)C1C(=O)CC(C)(O)C(C(=O)OCC)C1c1cccc(OC)c1 (stereo not given),3,
COc1ccc(-c2cc(C(=O)NC(C)c3ccccn3)c3ccccc3n2)cc1OC (stereo not given),-2,
SMILES,TTR transcr act,others
CC(C)CNC(=O)OCc1cn(Cc2ccc(C(F)(F)F)cc2)nn1,1,
O=C(NC1CCCCN(Cc2ccc(Cl)cc2)C1=O)c1cccc(C(F)(F)F)c1 (stereo not given),4,
O=C(NCc1ccc(F)cc1)C1CCCN(S(=O)(=O)c2cccc3nonc23)C1 (stereo not given),2,
Cn1c(CCc2ccccc2)nnc1SCC(=O)N1CCOCC1,1,
CC(C)(N[C@@H](Cc1c[nH]c2ccccc12)C(=O)NCCc1c[nH]c2ccccc12)C(=O)NC1CCCCC1,-3,
CC(C)Oc1ccc(CNC(=S)N/N=C/c2ccc([N+](=O)[O-])cc2)cc1,2,
Cc1ccc(C)c(S(=O)(=O)Nc2ccccc2C(=O)Nc2ccc(S(=O)(=O)Nc3ncccn3)cc2)c1,0,
COc1ccc(-c2cc(=O)[nH]c(N3CCN(Cc4ccccc4)CC3)n2)cc1,1,
CCOCCn1c(CN2CCN(c3ccccc3)CC2)nc2c1c(=O)n(C)c(=O)n2C,2,
CN(C)c1cccc(-c2cnc(N3CCC(C(N)=O)CC3)s2)c1,3,
CC(C)Oc1ccc(Oc2ccc(C#C[C@H](C)N3C(=O)c4ccccc4C3=O)cc2)cn1,2,
Cc1cccc(Nc2c([N+](=O)[O-])c(=O)oc3ccccc23)c1,-2,
OCCC#Cc1c(-c2ccsc2)sc2ccccc12,10.0*,TTR inh HuH7=-8;TTR act confirm=-1
COc1ccc2c3c1OC1CC(O)C=CC31CCN(C)C2 (stereo not given),12*,TTR inh HuH7=-10;TTR act confirm=0
